Rows were chosen to be rich in hits. Some 2.6% of all compounds tested hit in one or more screens of this group.
Cruzain inh noDet – cruzain (T. cruzi) inhibition without detergent | P25779 | purified cruzain, Z-FR-AMC fluorescence, no detergent | Potency, µM, hits mostly inhibitors | actives 2.3% (n = 200,000); also: nearly all actives have a fitted effect of over 40% in size
Target sequence (P25779 123-467 limits assumed): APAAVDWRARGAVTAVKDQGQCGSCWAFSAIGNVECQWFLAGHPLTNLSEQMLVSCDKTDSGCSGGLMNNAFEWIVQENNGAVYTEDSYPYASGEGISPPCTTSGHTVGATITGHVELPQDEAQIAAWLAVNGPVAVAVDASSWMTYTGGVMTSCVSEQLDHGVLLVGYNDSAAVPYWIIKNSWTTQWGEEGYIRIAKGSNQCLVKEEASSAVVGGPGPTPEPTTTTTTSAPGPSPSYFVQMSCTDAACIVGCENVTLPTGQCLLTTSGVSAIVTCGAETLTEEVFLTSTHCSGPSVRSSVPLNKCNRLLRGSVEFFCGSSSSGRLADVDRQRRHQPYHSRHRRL
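Purified cruzain at 1.5 nM, pre-incubated 15 min with compound at room temperature in 100 mM sodium acetate pH 5.5, 5 mM DTT, 0.00005% Triton X-100. Reaction started with 2 uM Z-FR-AMC; AMC fluorescence increase over 60 s gives rate.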
Cruzain Triton – cruzain (T. cruzi) inhibition with detergent; purified cruzain, Z-FR-AMC fluorescence, 0.01% Triton; Potency, µM, usual class: inhibitors; actives 0.43% (n = 200,000); AID 1478; also: nearly all actives have a fitted effect of over 40% in size
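In this qHTS format, compounds are incubated with 1.5 nM cruzain for 15 min at room temperature before 2 uM Z-FR-AMC is added. Release of AMC is followed at 360/450 nm, and progress is taken as the 60 s fluorescence difference.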
Large screens that a line does not name were inactive. Calls follow the shape of the dose curve; as a rule, active = well fitted curve in the direction sought with a large enough effect; inconclusive = small, poorly fitted or top-dose-only effect, or another doubt; inactive = no such curve, though single readings can be large; an effect the other way counts as inactive or inconclusive.

CCCCCCCCCCCCCCCC(O)C(N)CO (configuration not stated)	Cruzain inh noDet inconclusive, Cruzain Triton 18µM
O=C(CN1C(=O)NC2(CCc3ccccc3C2)C1=O)Nc1ccc(Cl)cc1F (configuration not stated)	none
Cc1ccccc1OCc1nc(-c2ccc(NC(=O)c3ccc4c(c3)OCO4)cc2)no1	Cruzain inh noDet 13µM
Cc1cccc(OCCn2c(CCCO)nc3ccccc32)c1	none
Nc1ccc(C(=O)C[C@H](N)C(=O)O)cc1O	none
COc1ccc2c(c1)C1=NN(/C(C)=C/C(C)=O)C(c3ccc(F)cc3)C1CC2 (configuration not stated)	none
Cc1ccc(O)c(C2=Nc3ccccc3N=C(c3ccc([N+](=O)[O-])cc3)C2)c1	Cruzain inh noDet 20µM
O=S(=O)(c1cccc(-c2nc3ccccc3s2)c1)N1CCCC1	none
O=C(COC(=O)c1ccc(-c2ccc([N+](=O)[O-])cc2)o1)NC(=O)NC12CC3CC(CC(C3)C1)C2	Cruzain inh noDet 25.1µM
Cc1cccc(NC(=O)CSc2nnc(CNC(=O)c3c(F)cccc3Cl)o2)c1C	none
Cc1ccc(O)c(C(=O)c2cnc3c(c2)CN(CCC(C)C)C(=O)N3)c1	Cruzain inh noDet 10µM
COc1ccccc1OCCN1CSC(=S)N(C)C1	Cruzain inh noDet 20µM, Cruzain Triton inconclusive
Brc1cc2c(cc1C1Nc3ccccc3C3C=CCC31)OCO2 (configuration not stated)	Cruzain inh noDet inconclusive
COCCNC(=O)CCn1c(=O)c2cc(OC)c(OC)cc2n(CC(=O)Nc2ccccc2OC)c1=O	none
O=C(NC(=S)Nc1ccccc1O)c1ccc(-c2ccc(Cl)cc2)o1	Cruzain inh noDet 15.8µM
COc1ccccc1NS(=O)(=O)c1cc(NC(=O)c2cccs2)ccc1N1CCCC1	Cruzain inh noDet inconclusive
COC(=O)c1c(NC(=O)COc2ccccc2Cl)sc2c1CCC(C(C)(C)C)C2 (configuration not stated)	none
Cc1ccc2onc(CC(=O)Nc3cc(F)ccc3F)c2c1	none
c1ccc(CNc2nc3c(-c4ccccc4)nnn3c3ccccc23)cc1	none
O=S(=O)(c1ccc(Cl)cc1)c1nnn2c1nc(N1CCCCC1)c1sccc12	none
CS(=O)(=O)Nc1cccc(-c2cncnc2-n2ccnc2)c1	none
COC(=O)c1ccc(C(NC(=O)c2ccccc2)[C@]2(C)C[C@H]2C2CCCCC2)cc1 (some centres not stated)	none
CCOC(=O)c1cc2c(=O)n3ccccc3nc2n(CC2CCCO2)c1=NC(C)=O (configuration not stated)	Cruzain inh noDet 10µM, Cruzain Triton 31.6µM
Cc1ccc(-c2cn(-c3cccc(Cl)c3)c(S(=O)(=O)CC(=O)Nc3ccccc3F)n2)cc1	Cruzain inh noDet 16µM
COc1ccc(NC(=O)Cn2cc(S(=O)(=O)c3ccccc3)c(=O)c3cc(C)ccc32)cc1Cl	Cruzain inh noDet 25µM
Cc1cnc(CNc2cc(-c3cccnc3)ncn2)cn1	none
COc1ccc(NC(=O)CCc2nnc3n(C)c(=O)c4sccc4n23)cc1	none
O=c1c(/C=N/Nc2ccccc2)c(Sc2nnnn2-c2ccccc2)nc2ccccn12	Cruzain inh noDet 16µM
COc1ccc2c(c1)C(=O)[C@@H](OC(=O)Nc1ccc(C)c(Br)c1)[C@H](c1ccc(OC)c(Br)c1)O2	Cruzain inh noDet 25µM
O=C(O)COCC(=O)Nc1ccc2c(c1)CCC2	none
COc1ccc(CCNC(=O)Cn2cc(C(=O)c3ccc(Cl)cc3)c(=O)c3ccc(C)nc32)cc1OC	none
CCOC(=O)N1CCc2c(sc3c2c(=O)n(-c2ccc(F)cc2)c(=O)n3CC(=O)c2ccccc2)C1	none
COc1cccc(Cn2c(=O)n(-c3ccc(Br)cc3F)c(=O)c3sc4ccccc4c32)c1	Cruzain inh noDet 12.6µM
O=C(C1=C[C@@H]2[C@H]3C(=O)N(c4ccc(Cl)cc4)C(=O)[C@H]3[C@@H](C(=O)c3ccc(Cl)cc3)N2C=C1)c1ccccc1	Cruzain inh noDet 7.94µM
COc1ccc(C2(C(=O)Nc3nncs3)CCCC2)cc1	none
CCN(C(=O)Cn1nc2c3cc(F)ccc3n(Cc3cccc(C)c3)cc-2c1=O)c1cccc(C)c1	none
COc1ccc(NC(=O)Cn2c(=O)n(-c3ccc(C)cc3)c(=O)c3c2c2cc(C)ccc2n3C)cc1	none
CCn1c(CSc2nnc(C)n2-c2ccccc2)nc2cc(S(=O)(=O)N(C)C)ccc21	none
CC1Cc2ccccc2N1c1ncnc2c1nnn2Cc1ccccc1Cl (configuration not stated)	Cruzain inh noDet 25µM
N#Cc1nc(-c2ccco2)oc1N1CCOCC1	none
O=Cc1ccc(CO)o1	none
O=C(CN(c1cccc(C(F)(F)F)c1)S(=O)(=O)c1ccc(Cl)c([N+](=O)[O-])c1)NCc1ccccc1	none
COCCn1c(SCC(=O)Nc2ccc3c(c2)OCCO3)nc2c(c1=O)SC(C)C2 (configuration not stated)	none
COc1cc(N[C@@H](C)CCCN)c2ncccc2c1	none
Cc1nn(CCC(=O)Nc2cc(F)ccc2F)c(=O)c2nn(-c3ccccc3)c(C)c12	none
O=C(Nc1nc2c(F)cc(F)cc2s1)c1ccc(S(=O)(=O)N2CCc3ccccc32)cc1	none
CN(C)c1ccc([C@@H]2[C@@H]([N+](=O)[O-])[C@H]3C=Cc4ccccc4N3[C@H]2C(=O)c2ccc(Cl)cc2)cc1	Cruzain inh noDet 7.94µM
Cc1nn(Cc2c(Cl)cccc2Cl)c(C)c1NC(=O)c1sc2ccccc2c1Cl	none
COc1ccccc1NC(=O)Cn1c(=O)n(-c2ccc(C)cc2)c(=O)c2ccc(C(=O)NCc3ccco3)cc21	none
CCn1c(=O)cc(OCC(=O)Nc2cc(OC)c(OC)c(OC)c2)c2ccccc21	Cruzain inh noDet inconclusive
Cc1c(NC(=O)C(C)OC(=O)c2cccs2)c(=O)n(-c2ccccc2)n1C (configuration not stated)	none
Cc1cc(NC(=O)CSc2nc3c([nH]c4ccccc43)c(=O)n2-c2ccccc2F)no1	none
C=C(C)[C@H]1CC[C@]2(CO)CC[C@]3(C)[C@@H](CC[C@H]4[C@@]5(C)CC[C@@H](O)C(C)(C)[C@@H]5CC[C@@]43C)[C@H]12	none
O=C(O)Cc1cccc(OCCCN(Cc2cccc(C(F)(F)F)c2Cl)CC(c2ccccc2)c2ccccc2)c1	Cruzain Triton inconclusive
COc1ccc(CNc2ncnc3ccc(-c4ccccc4OC)cc23)c(OC)c1	none
COc1cccc(C2C3=C(N=c4s/c(=C\c5ccc(O)cc5)c(=O)n42)c2ccccc2CC3)c1OC (configuration not stated)	Cruzain inh noDet inconclusive
Cc1cc(C)nc(NC(=NCCc2c[nH]c3ccccc23)NC(=O)Nc2cccc([N+](=O)[O-])c2)n1	Cruzain inh noDet 10µM
CCN(C(=O)CSc1nc(-c2ccc(C(C)C)cc2)no1)c1cccc(C)c1	none
Cc1ccc(N=C2NC(=O)/C(=C\c3cccs3)S2)cc1C	Cruzain inh noDet 25µM
O=C(Nc1nc(-c2ccc3c(c2)OCO3)cs1)C1COc2ccccc2O1 (configuration not stated)	Cruzain inh noDet inconclusive
CSc1ccc(CCNC(=O)CCc2c(C)nc3c(c(C)nn3-c3ccc(C)c(C)c3)c2C)cc1	none
COc1ccc(Br)c2c1-c1nc(NC(=O)c3ccc(F)cc3)sc1C2	none
COc1ccccc1C(=O)NCC(=O)OC(C)C(=O)NC(=O)NC1CCCCC1 (configuration not stated)	Cruzain inh noDet 10µM, Cruzain Triton 8.9µM
O=C(Nc1ccccc1F)c1oc2ccccc2c1NC(=O)C12CC3CC(CC(C3)C1)C2	none
Cc1ccn2cc(CCNS(=O)(=O)c3ccc(F)c(C(F)(F)F)c3)nc2c1	Cruzain inh noDet 25µM
O=C(CNc1cc(S(=O)(=O)N2CCCC2)ccc1OCC(F)(F)F)Nc1ccc(SC(F)F)cc1	Cruzain inh noDet 16µM
Cc1ccc(C)c(OCCOCCn2c(-c3ccc(Br)cc3)nc3ccccc3c2=O)c1C	none
CCCCc1nn2c(=O)cc(COC(=O)c3ccccc3C)nc2s1	none

Screens: PubChem, National Center for Advancing Translational Sciences (NCATS)
